Assay results taken from PubChem BioAssay AID626 (Vanderbilt High Throughput Screening Facility, 2007).
Hit rate of the full screen: of about 64,000 compounds, about 1,900 (3%) were called active. For the sample, actives were picked, then their nearest neighbours and some compounds at random. Values without a mark were called inactive.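 How the source made its calls: active means fluorescence rise, raw or as B-score row- and column-corrected plate score, outside the 99.7% band of its plate's samples, either direction; inactive means the rest.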

tested on: Muscarinic acetylcholine receptor M1; experiment: direct activation of M1 receptor calcium signal – CHO-M1 cells, Fluo-4 calcium, agonist mode, primary screen (AID 626); conditions: Fluo-4 calcium fluorescence, at 10 µM, hits give high values

First: COc1ccc(-c2c3c(=O)n(C)c(=O)n(C)c3cn2NC(C)=O)cc1
Second: CCCCn1c(SCC(=O)NCCc2ccc(OC)c(OC)c2)nc2c1c(=O)n(C)c(=O)n2C
The B-score of the first is lower: 0.218 for the first, 0.299 for the second.

Going from `CN(C)S(=O)(=O)c1cccc(C(=O)Nc2cccnc2)c1` to `CC(=O)N1CCN(C(=O)c2cccc(S(=O)(=O)Nc3ccc(C)cc3)c2)CC1`, the B-score rises from 0.0444 to 0.272.

Compared with `O=C(NCCN1C(=O)C2C3C=CC(C3)C2C1=O)Nc1ccccn1` (centres undefined), `COC(=O)Nc1ncc(CN2C(=O)c3ccccc3C2=O)s1` is higher in B-score: 0.114 for the first, 0.171 for the second.

Going from `CCOC(=O)c1cc2n(c1C)-c1ccccc1C2=O` to `CCOC(=O)Nc1ccccc1N1C(=O)c2ccccc2C1=O`, the B-score falls from 0.122 to -0.565.

First: CC(=O)N(CN1C(=O)C2CC=CCC2C1=O)c1cccc(Cl)c1 (centres undefined)
Second: CN1C(=O)c2ccc(NC(=O)C3CCCCC3)cc2C1=O
The B-score of the first is lower: -1.96 for the first, -1.25 for the second.

First: O=C(NCc1ccco1)c1cnn2c(C(F)(F)F)cc(-c3ccco3)nc12
Second: O=S(=O)(Nc1ccc2nc(-c3ccco3)[nH]c2c1)c1ccccc1
The B-score of the first is higher: 0.0458 for the first, -0.0329 for the second.

Going from `COc1cc2c(cc1NC(=O)CN1CCN(S(=O)(=O)c3ccc(F)cc3)CC1)oc1ccccc12` to `COc1ccccc1NC(=O)CSc1nnc(Cc2cccn2C)n1-c1ccc(F)cc1`, the B-score rises from -1.04 to -0.202.

Compared with `OCc1nc(CO)n(Cc2ccccc2)n1`, `Cc1ccc(C)n1C(Cc1ccccc1)C(=O)O` (centres undefined) is lower in B-score: -0.345 for the first, -0.967 for the second.

Going from `COc1ccc(-c2csc(N3CCN(Cc4ccc5c(c4)OCO5)CC3)n2)cc1` to `O=C(CN1CCN(c2nc(-c3ccccc3)cs2)CC1)NCc1ccc2c(c1)OCO2`, the B-score falls from -0.173 to -0.269.

Compared with `O=c1c2ccccc2nc(CSc2nnnn2-c2ccccc2)n1-c1ccccc1`, `N/C(=N\c1nc2ccccc2o1)NC(=O)C(Cc1ccccc1)N1C(=O)c2ccccc2C1=O` (centres undefined) is higher in B-score: -1.38 for the first, 2.31 for the second.

Compared with `CCOc1cccc(/C(O)=C2/C(=O)C(=O)N(CCOC)C2c2ccncc2)c1` (centres undefined), `COCCN1C(=O)c2oc3c(C)cc(C)cc3c(=O)c2C1c1cccc(O)c1` (centres undefined) is higher in B-score: -0.0327 for the first, 0.00288 for the second.

Going from `Cc1cc(=O)cc(C)[nH]1` to `CCOc1cc(/C=N/O)cc(Br)c1OC`, the B-score rises from -0.0108 to 0.00429.

Going from `Cc1cccc(C)c1NC(=O)N1CC=C(n2c(=O)[nH]c3ccccc32)CC1` to `CCC(=O)N(Cc1cc2cc(OC)ccc2[nH]c1=O)c1ccccc1C`, the B-score falls from 1.14 to -0.55.

First: CCOc1ccc(NC(=O)N2CCN(CC)CC2)cc1
Second: CCOC(=O)C1CCN(C(=O)Nc2ccc(Cl)cc2)CC1
The B-score of the first is lower: -1.38 for the first, 0.00389 for the second.

First: CN1CCC2(CC1)NC(=O)NC2=O
Second: CN1CCN(S(=O)(=O)c2ccc3[nH]cc(C(=O)O)c(=O)c3c2)CC1
The B-score of the first is lower: -0.874 for the first, 0.537 for the second.

Compared with `Cn1c(=O)c2c(nc(NCCc3ccccc3)n2Cc2ccccc2)n(C)c1=O`, `COCCn1c(CN(Cc2ccccc2)Cc2ccccc2)nc2c1c(=O)n(C)c(=O)n2C` is higher in B-score: -0.39 for the first, 0.66 for the second.

First: Cc1cc(C(F)(F)F)c(C#N)c(SCC(=O)NC2CC2)n1
Second: CCSc1ncnc2c(C#N)c3n(c12)CCCCC3
The B-score of the first is higher: 0.0289 for the first, -0.0416 for the second.

Going from `O=C(CCC(=O)OCC(F)(F)C(F)F)NCc1ccccc1` to `CCC(Oc1ccccc1)C(=O)NCc1cccnc1` (centres undefined), the B-score rises from -1.45 to -0.899.

Going from `COc1ccc2[nH]c(=O)c(CN(Cc3nnnn3CCc3ccccc3)CC3CCCO3)cc2c1` (centres undefined) to `CCOc1ccc2[nH]c(=O)c(CN(Cc3nnnn3CCc3ccccc3)CC3CCCO3)cc2c1` (centres undefined), the B-score rises from 0.197 to 1.96.

First: Cc1cccc2cc(CN(Cc3nnnn3Cc3ccccc3)C3CCCC3)c(=O)[nH]c12
Second: Cc1cccc2cc(CN(Cc3cccs3)C(c3nnnn3C3CCCC3)C(C)C)c(=O)[nH]c12 (centres undefined)
The B-score of the first is higher: 0.299 for the first, -0.692 for the second.

Going from `Cc1cc(C)c2cc(CN(Cc3cccs3)Cc3nnnn3CC3CCCO3)c(=O)[nH]c2c1` (centres undefined) to `CCC(=O)Nc1ccc(C(=O)Nc2ccc3c(c2)C(=O)N(CC2CCCO2)C3=O)cc1` (centres undefined), the B-score rises from -0.2 to 0.81.

Compared with `COc1ccc(C(=O)N(Cc2ccc(N(C)C)cc2)C2CCS(=O)(=O)C2)cc1` (centres undefined), `COc1ccc(NC(=O)C2CCCN(S(=O)(=O)c3cccc4cccnc34)C2)cc1` (centres undefined) is lower in B-score: 0.609 for the first, 0.324 for the second.

Going from `CC(C)(C)Nc1c(N)c(=O)oc2ccccc12` to `CCCN(CCC)CCNC(=O)c1cc2c(C)nc3ccccc3c2o1`, the B-score falls from 0.371 to -0.845.

First: Cc1onc(-c2ccccc2Cl)c1C(=O)NCCn1ccc2ccccc21
Second: COc1ccccc1NC(=O)CSc1nnc(-c2ccoc2C)n1CCc1ccccc1
The B-score of the first is lower: -0.0968 for the first, 0.464 for the second.

First: CCOC(=O)C1=C(C)NC(=O)N(C(C)=O)C1c1ccc(Cl)cc1 (centres undefined)
Second: CCOC(=O)CSC1=C(C#N)C(c2ccco2)C(C(=O)OCc2ccccc2)=C(C)N1 (centres undefined)
The B-score of the first is lower: -0.0464 for the first, -0.00433 for the second.

Compared with `CCOC(=O)c1ccc(Nc2cc(C)nc3nc(C)nn23)cc1`, `CCOC(=O)c1ccc(NC(=O)Cn2nnc(-c3ccc(C)cc3)n2)cc1` is lower in B-score: -0.0395 for the first, -0.837 for the second.

Compared with `CC(=O)c1ccc(-n2nnnc2SCC(=O)N2CCN(C(=O)c3ccco3)CC2)cc1`, `O=C(c1ccco1)N1CCN(C(=O)C2CC(c3ccc(Cl)c(Cl)c3)=NO2)CC1` (centres undefined) is lower in B-score: 0.19 for the first, -0.464 for the second.

Compared with `COc1ccccc1CNC(=O)C1CCCN(S(=O)(=O)c2cccc3cccnc23)C1` (centres undefined), `COc1ccccc1-n1nnnc1S(=O)(=O)Cc1ccc(Cl)cc1` is higher in B-score: 0.00364 for the first, 0.986 for the second.

Going from `CCOc1cc(C2C(C(=O)OC)=CN(C3CCCC3)C=C2C(=O)OC)cc(Br)c1O` to `CCOC(=O)[C@H]1CCC[C@@H](NS(=O)(=O)c2ccc(NC(C)=O)cc2)C1`, the B-score falls from -0.323 to -0.507.

First: Cc1ccc(Cn2ccc(NC(=O)c3cc(C(C)C)on3)n2)cc1
Second: Cc1ccc(Cc2nc(-c3cccc(C)c3)no2)cc1
The B-score of the first is lower: -1.01 for the first, -0.177 for the second.

Compared with `O=C(c1cc(-c2cccs2)on1)N1CCCCC1`, `Cn1c(=NC(=O)CSCC(=O)N2CCCCC2)sc2ccccc21` is lower in B-score: 1.09 for the first, -0.071 for the second.

First: Cc1ccc(NC(=O)CCN2CCc3ccccc3C2)cc1
Second: Cc1ccc(-c2noc(CN3CCN(Cc4ccccc4)CC3)n2)cc1
The B-score of the first is higher: -0.165 for the first, -0.531 for the second.

Compared with `CC1CCN(Cc2nc3c(c(=O)n(C)c(=O)n3C)n2CCc2ccccc2)CC1`, `Cc1nc2ccccc2c2oc(C(=O)NCCCN3CCC(C)CC3)cc12` is lower in B-score: 0.945 for the first, 0.3 for the second.

Compared with `CCOC(=O)c1ccc(NC(=O)CSc2nnc(COc3ccccc3OC)n2C)cc1`, `CCOC(=O)c1sc(NC(=O)CSc2nnc(-c3ccco3)o2)c(C(=O)OCC)c1C` is lower in B-score: 0.692 for the first, -0.0997 for the second.

First: O=C(Nc1ccccc1N1CCCCC1)c1cccc(F)c1
Second: O=C(Nc1ccccc1C(=O)N1CCOCC1)C1CCC(=O)N1C1CCCC1 (centres undefined)
The B-score of the first is higher: 0.341 for the first, 0.307 for the second.

First: C/C(=C(\C#N)C(=O)NCCCN1CCOCC1)N(C)C
Second: CCOC(=O)Cn1c(=O)oc2cc(S(=O)(=O)N(C)Cc3ccco3)ccc21
The B-score of the first is higher: 0.122 for the first, -0.339 for the second.

First: Cc1cc(Nc2cccc(F)c2)n2ncnc2n1
Second: CCn1c(SCCC(C)C)nnc1-c1c[nH]c2ccccc12
The B-score of the first is higher: 1.22 for the first, 0.584 for the second.

`COc1ccc(N(C(=O)c2cccnc2)S(=O)(=O)c2ccc3c(c2)n(C)c(=O)n3C)cc1` was tested, and the B-score was 3.89 (active).
For `CCOC(=O)c1cc2n(c1N)-c1ccccc1C2=O`, the B-score was 145 (active).
For `FC(F)(F)COc1nc(N2CCCCC2)nc(N2CCNCC2)n1`, the B-score was 6.73 (active).
For `CC1CCCC(C)N1C(=O)CN1CCN(c2nc(-c3ccc(F)cc3)cs2)CC1` (centres undefined), the B-score was 2.64 (active).
In the case of `CCOc1ccc(NC(=O)N2CC=C(n3c(=O)[nH]c4ccccc43)CC2)cc1`, the B-score is reported as 3.49 (active).
`CCn1c(NCCc2ccc(OC)c(OC)c2)nc2c1c(=O)n(C)c(=O)n2C` was tested, and the B-score was 3.33 (active).
For `COc1ccc2[nH]c(=O)c(CN(CC3CCCO3)C(=O)Nc3ccccc3)cc2c1` (centres undefined), the B-score was 2.9 (active).
In the case of `CCOc1ccc2[nH]c(=O)c(CN(Cc3nnnn3Cc3ccccc3)CC3CCCO3)cc2c1` (centres undefined), the B-score is reported as 3.01 (active).
In the case of `Cc1cc2cc(CN(Cc3cccs3)Cc3nnnn3CC3CCCO3)c(=O)[nH]c2cc1C` (centres undefined), the B-score is reported as 6.85 (active).
With `CN1C(=O)c2ccc(NC(=O)c3c(F)c(F)c(F)c(F)c3F)cc2C1=O` the B-score was 4.34 (active).
With `COc1ccc(NC(=O)C2CCCN(S(=O)(=O)c3cccc4cccnc34)C2)cc1OC` (centres undefined) the B-score was 4.34 (active).
With `N#CC1=C(N)Oc2c(sc3ccccc23)C1c1ccco1` (centres undefined) the B-score was 52 (active).
With `O=C(CSCc1cccs1)N1CCCC1` the B-score was 4.57 (active).
For `COc1ccccc1NC(=O)CSc1nnc(Cn2nnc(-c3ccccc3)n2)n1-c1ccccc1`, the B-score was 2.12 (active).
With `CCN=C1SC(CC(=O)Nc2ccc(C)cc2)C(=O)N1CC` (centres undefined) the B-score was 5.15 (active).
`COCCn1c(CN2CCC(Cc3ccccc3)CC2)nc2c1c(=O)n(C)c(=O)n2C` was tested, and the B-score was 3.45 (active).
With `CCOC(=O)C1CCCN(Cc2nc(N)nc(Nc3ccc(C)cc3)n2)C1` (centres undefined) the B-score was 35.2 (active).
With `Cc1nc2ccccc2c2oc(C(=O)NCC3CCCO3)cc12` (centres undefined) the B-score was 2.93 (active).
In the case of `Cc1ccc(S(=O)(=O)Nc2ccc3ncccc3c2)cc1`, the B-score is reported as 3.16 (active).
With `COc1ccccc1Cc1nc(-c2ccc(C)cc2)no1` the B-score was 3.86 (active).
